Compounds without any hit were thinned out: in the full panel of roughly 83,000, 20% have a hit.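 Each cell line was grown in a 96-well plate and treated with one concentration of compound for 48 hours. Values below 10 were considered active.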 Unmarked numbers belong to inactive results. Calls of active or inactive are those of the source.
Legend:
Experiment in all cases: NCI-60 one-dose screen, 48 h (100 = growth as untreated, 0 = no growth, -100 = all killed)
Settings in all cases: 10 µM unless noted
SR leukemia = tested on: SR leukemia
RPMI-8226 leukemia = tested on: RPMI-8226 leukemia
OVCAR-8 ovarian = tested on: OVCAR-8 ovarian
OVCAR-5 ovarian = tested on: OVCAR-5 ovarian
OVCAR-4 ovarian = tested on: OVCAR-4 ovarian
SK-OV-3 ovarian = tested on: SK-OV-3 ovarian
IGROV1 ovarian = tested on: IGROV1 ovarian
OVCAR-3 ovarian = tested on: OVCAR-3 ovarian
HS 578T breast = tested on: HS 578T breast
NCI/ADR-RES ovarian = tested on: NCI/ADR-RES ovarian
T-47D breast = tested on: T-47D breast
BT-549 breast = tested on: BT-549 breast
MDA-MB-435 melanoma = tested on: MDA-MB-435 melanoma
SW-620 colon = tested on: SW-620 colon
MCF7 breast = tested on: MCF7 breast
HCT-116 colon = tested on: HCT-116 colon
KM12 colon = tested on: KM12 colon
HCC-2998 colon = tested on: HCC-2998 colon

| Compound | growth (SR leukemia) | growth (RPMI-8226 leukemia) | growth (OVCAR-8 ovarian) | growth (OVCAR-5 ovarian) | growth (OVCAR-4 ovarian) | growth (SK-OV-3 ovarian) | growth (IGROV1 ovarian) | growth (OVCAR-3 ovarian) | growth (HS 578T breast) | growth (NCI/ADR-RES ovarian) | growth (T-47D breast) | growth (BT-549 breast) | growth (MDA-MB-435 melanoma) | growth (SW-620 colon) | growth (MCF7 breast) | growth (HCT-116 colon) | growth (KM12 colon) | growth (HCC-2998 colon) |
| --- | --- | --- | --- | --- | --- | --- | --- | --- | --- | --- | --- | --- | --- | --- | --- | --- | --- | --- |
| C#CCOc1ccc(C2=NN(CCCC)C3N=C(Cl)c4ncn(CCCC)c4N23)cc1OCC#C (centres undefined) | 79.1% | 85.2% | 85.9% | 93.6% | 86.2% | 92.3% | 99.2% | 97.2% | 80.6% | 83% | 69.6% | 90.6% | 86.7% | 88.7% | 81.8% | 83.1% | 88.3% | – |
| COc1cccc(C2C3=C(COC3=O)N(CCO)c3cc4c(cc32)OCCO4)c1 (centres undefined) | 9.73% (active) | 25.4% | 27.7% | 29.8% | 24.2% | 22.6% | 13.8% | -59.7% (active) | -5.22% (active) | -35.1% (active) | 65.3% | 14.5% | -28.2% (active) | 17.7% | 13.1% | 3.53% (active) | -11.8% (active) | 4.51% (active) |
| COc1ccc(-c2cn(Cc3ccc4c(Br)cc(Br)c(O)c4n3)nn2)cc1 | -23.1% (active) | 67.2% | 88.7% | 95.6% | 96.2% | 108% | 56.6% | 73.2% | 109% | 102% | 65.1% | 111% | 89% | 75.4% | 67.4% | 77.8% | 99.4% | 101% |
| Cc1ccc(S(=O)(=O)c2nc(-c3ccccc3)oc2S(C)=O)cc1 (centres undefined) | -26.8% (active) | -51.3% (active) | 2.01% (active) | 45% | 37.3% | 83.6% | -50.6% (active) | -89.3% (active) | 78.9% | 70.1% | -49% (active) | 27.5% | 37% | -55.4% (active) | -20% (active) | -20.3% (active) | 49.8% | 70.5% |
| CNC1=C(Br)C(=O)c2c(C(=O)OC)c(C)nc(C)c2C1=O | 86.5% | 75.8% | 38.7% | 97.3% | 35.4% | 116% | 67.6% | 1.75% (active) | 72.4% | 74.7% | 62.8% | 104% | -66.8% (active) | 48.2% | 45.2% | 25.3% | 62.4% | – |
| CN1C(=O)N(C)C2C1NN=c1s/c(=C\c3ccc(F)cc3)c(=O)n12 (centres undefined) | 26.8% | 66.5% | 29.5% | 48.6% | 28.6% | 33.1% | 11% | 7.29% (active) | 14.8% | 10.3% | 13.3% | 44.2% | -19% (active) | 10.2% | 4.25% (active) | 4.86% (active) | 18.9% | – |
| CC1(C)CC[C@]2(CO)CC[C@]3(C)[C@H](CC[C@@H]4[C@@]5(C)CC[C@H](O)C(C)(C)[C@@H]5CC[C@]43C)[C@H]2[C@H]1O | 56.2% | 100% | 64.5% | 114% | 58.5% | 92.3% | 102% | 74.7% | 7.22% (active) | 80.8% | 75.1% | 96.2% | 91.5% | 84.9% | 69.2% | 42.8% | 65.2% | 101% |
| COC(=O)CCc1c(/C=C2\N=C(c3ccc[nH]3)C=C2OC)[nH]c(C)c1C(=O)OCc1ccccc1 | -17.8% (active) | -32.5% (active) | 7.03% (active) | 34.1% | 31.3% | 21.5% | 21.7% | -31.1% (active) | -14.7% (active) | 9.4% (active) | -2.41% (active) | 1.79% (active) | 2.53% (active) | 3.31% (active) | 7.6% (active) | -9.83% (active) | 10.6% | 22.8% |
| CCCCCN(CCCCC)CC(O)c1c(Cl)ccc2ccccc12 (centres undefined) | 32.9% | 66.2% | 87.5% | 65.8% | 79.5% | 93.6% | 63% | 90.7% | 80% | 77.8% | 69% | 105% | 84.2% | 46.1% | 72.2% | 37.2% | 75.9% | 70.8% |
